Laboratory results: PubChem BioAssay (NCATS)
Values joined by “and” are separate entries in the source; they are usually repeats but may differ in a detail not shown here. Equal values may be shown once. Results filed as inconclusive are left out. Active and inactive are the calls of the source. Unless noted, calls come from the whole dose curve; as a rule, active = well fitted curve in the direction sought with a large enough effect; inconclusive = small, poorly fitted or top-dose-only effect, or another doubt; inactive = no such curve, though single readings can be large; an effect the other way counts as inactive or inconclusive.

Assays:
[1] = tested on: Es-2; experiment: Primary qHTS to identify gynecologic anti-cancer compounds using libraries of approved drugs and bioactive compounds (AID 1345084); conditions: Gynecologic cancer cell panel viability, ATPlite luminescence, 48 h; series mostly up to 57.5 µM; note: nearly all actives have a fitted effect of over 55% in size; note: potency is the fitted concentration of half-maximal effect
Outline: (§1)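 Five-concentration response, 48 h; readout is ATP-driven luciferase luminescence.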

[2] = tested on: HeLa; experiment: as above; conditions: Gynecologic cancer cell panel viability, ATPlite luminescence, 48 h; series mostly up to 57.5 µM
Outline: as §1

[3] = tested on: OV90; experiment: as above; conditions: Gynecologic cancer cell panel viability, ATPlite luminescence, 48 h; series mostly up to 57.5 µM
Outline: as §1

[4] = tested on: PA-1; experiment: as above; conditions: Gynecologic cancer cell panel viability, ATPlite luminescence, 48 h; series mostly up to 57.5 µM
Outline: as §1

[5] = tested on: Tov-21-G; experiment: as above; conditions: Gynecologic cancer cell panel viability, ATPlite luminescence, 48 h; series mostly up to 57.5 µM
Outline: as §1

[6] = tested on: Tov112D; experiment: as above; conditions: Gynecologic cancer cell panel viability, ATPlite luminescence, 48 h; series mostly up to 57.5 µM
Outline: as §1

[7] = tested on: Hek293T; experiment: as above; conditions: Gynecologic cancer cell panel viability, ATPlite luminescence, 48 h, control line for the selectivity index; series mostly up to 57.5 µM
Outline: as §1

[8] = tested on: JEG-3; experiment: as above; conditions: Gynecologic cancer cell panel viability, ATPlite luminescence, 48 h; series mostly up to 57.5 µM
Outline: as §1

[9] = tested on: SKOV3; experiment: as above; conditions: Gynecologic cancer cell panel viability, ATPlite luminescence, 48 h; series mostly up to 57.5 µM
Outline: as §1

[10] = Drug repurposing screens with cells derived from glioblastoma tumor samples (AID 1345199); conditions: GBM patient neurospheres viability, ATP luminescence, 48 h; note: nearly all actives have a fitted effect of over 40% in size; note: potency is the fitted concentration of half-maximal effect; for activity, negative = cell killing: % is set by controls: 0 for no effect and ±100 for the full control effect
Outline: (§2)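 Primary testing used CD133+ neurospheres from four GBM patients, seven concentrations, 48 h exposure and ATP-based viability; confirmation added three slower-growing patient lines.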

[11] = qHTS assay to identify inhibitors of the type 1 interferon - major histocompatibility complex class I in skeletal muscle: Counter screen cell viability and HiBit confirmation (AID 1347412); conditions: iHSKM muscle cells + IFN-b, HiBiT or CellTiter-Glo, 24 h; for activity change, negative = inhibition: at 45.9 µM (top of the series); note: potency is the fitted concentration of half-maximal effect; for activity change, negative = inhibition: % is set by controls: 0 for no effect and ±100 for the full control effect; for all read-outs here: nearly all actives have a fitted effect of over 60% in size
Outline: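 CRISPR HLA-B*08:01-HiBit immortalized human myoblasts (C25cl48) stimulated with 4 ng/ml IFN-beta and compounds (12-point 1:3, top 46 uM final) for 24 h at 37 C. Duplicate plates read by HiBit lytic luminescence or CellTiter Glo ATP.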

[12] = tested on: astro; experiment: Drug repurposing screens with cells derived from glioblastoma tumor samples (AID 1345199); conditions: viability, ATP luminescence, 48 h; series mostly up to 45.9 µM; note: nearly all actives have a fitted effect of over 40% in size; note: potency is the fitted concentration of half-maximal effect; for activity, negative = cell killing: % is set by controls: 0 for no effect and ±100 for the full control effect
Outline: as §2

[13] = biological target: Nuclear receptor subfamily 1 group I member 2 (Rattus norvegicus) (UniProt Q9R1A7); experiment: qHTS assay for small molecule activators of the rat pregnane X receptor (rPXR) signaling pathway (AID 651751; call rule not given here; note: 0% is about no effect); conditions: rPXR reporter cells, luciferase (One-Glo), 24 h
[14] = at 45.9 µM (top of the series), tumour line B
[15] = at 45.9 µM (top of the series), tumour line D
[16] = at 46 µM (top of the series), tumour line A
[17] = at 46.1 µM (top of the series), tumour line C

Sequence of Nuclear receptor subfamily 1 group I member 2 (Rattus norvegicus) (Q9R1A7 whole entry, looked up): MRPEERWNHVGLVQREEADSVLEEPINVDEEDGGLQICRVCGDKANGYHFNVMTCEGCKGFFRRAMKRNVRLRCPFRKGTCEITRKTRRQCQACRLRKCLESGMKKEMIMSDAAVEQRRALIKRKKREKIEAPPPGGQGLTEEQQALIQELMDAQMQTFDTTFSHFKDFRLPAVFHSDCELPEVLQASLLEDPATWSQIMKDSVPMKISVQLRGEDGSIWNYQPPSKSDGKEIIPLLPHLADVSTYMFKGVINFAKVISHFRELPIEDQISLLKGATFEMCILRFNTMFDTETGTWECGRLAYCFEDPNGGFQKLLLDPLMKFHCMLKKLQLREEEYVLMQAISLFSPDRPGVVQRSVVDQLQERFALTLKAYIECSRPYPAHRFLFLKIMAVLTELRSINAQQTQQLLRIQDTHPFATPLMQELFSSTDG

CC(C)Oc1ccc2c(=O)c(-c3ccccc3)coc2c1
active: Potency [1] 5.01 µM | Potency [2] 28.2 µM | Potency [3] 22.4 µM | Potency [4] 20 µM | Potency [5] 15.8 µM | Potency [6] 20 µM

Cc1ccc(C(=O)c2cc(O)c(O)c([N+](=O)[O-])c2)cc1
inactive: Potency [1] | Potency [7] | Potency [8] | Potency [3] | Potency [9] | Potency [5] | Potency [6] | activity, negative = cell killing [10, 14] -17.5%

CC1(C)CCC(C)(C)c2cc(NC(=O)c3ccc(C(=O)O)cc3)ccc21
inactive: Potency [1] | Potency [2] | Potency [7] | Potency [8] | Potency [3] | Potency [4] | Potency [5] | Potency [6] | activity, negative = cell killing [10, 14] -10.2% | activity, negative = cell killing [10, 15] -17.2% | activity, negative = cell killing [10, 16] -36.1% | activity change, negative = inhibition ([11]; HiBiT) 1.95% | activity change, negative = inhibition ([11]; Viability) -0.914%

CC(C)C[C@H](NC(=O)[C@H](Cc1ccccc1)NC(=O)c1cnccn1)B(O)O
active: Potency [2] 0.316 µM | Potency [3] 0.0447 µM | Potency [9] 0.501 µM | Potency [6] 2 µM and 2.24 µM | Potency [12] 501 nM and 316 nM | Potency ([11]; HiBiT) 31.3 nM
inactive: Potency [8]

CN(C)CCc1c[nH]c2ccc(Cn3cncn3)cc12
inactive: activity, negative = cell killing [10, 14] -9.89% | activity, negative = cell killing [10, 15] -20.8% | activity, negative = cell killing [10, 17] -16% | Potency [12]

Nc1nc(Cl)nc2c1ncn2[C@H]1C[C@H](O)[C@@H](CO)O1
inactive: max response [13] -12.9%

O=Nc1c(-c2c(O)[nH]c3cc(Br)ccc23)[nH]c2ccccc12
active: Potency ([11]; HiBiT) 22200 nM

CNC[C@@H](O)[C@@H](O)[C@H](O)[C@H](O)CO
inactive: activity, negative = cell killing [10, 14] 0.477% | activity, negative = cell killing [10, 15] -17.4% | activity, negative = cell killing [10, 17] -4.13% | Potency [12]

C[C@H](Cn1cnc2c(N)ncnc21)OCP(=O)(O)O
inactive: activity, negative = cell killing [10, 14] -17.6% | activity, negative = cell killing [10, 15] -7.53% | activity, negative = cell killing [10, 16] -24.5% | activity, negative = cell killing [10, 17] -20.5% | Potency [12]

O=C1c2ccccc2-c2n[nH]c3cccc1c23
active: Potency ([10]; tumour line D) 12.6 µM | Potency [12] 10 µM
inactive: activity, negative = cell killing [10, 17] -13.2%

C[Se]CCC(N)C(=O)O (configuration not stated)
inactive: activity, negative = cell killing [10, 14] -7.06% | activity, negative = cell killing [10, 15] 3.7% | activity, negative = cell killing [10, 16] -13.2% | activity, negative = cell killing [10, 17] 5.25% | Potency [12]

c1ccc2[nH]c(-c3cscn3)nc2c1
inactive: Potency [2] | Potency [8] | Potency [3] | Potency [4] | Potency [9] | Potency [5] | Potency [6]

O=c1c(O)c(-c2ccc(O)cc2O)oc2cc(O)cc(O)c12
inactive: max response [13] -2.11%

CCOc1cc(CC(=O)N[C@@H](CC(C)C)c2ccccc2N2CCCCC2)ccc1C(=O)O
inactive: activity, negative = cell killing ([10]; at 20 µM (top of the series), tumour line C) -12% | activity, negative = cell killing ([10]; at 21.2 µM (top of the series), tumour line B) -4.95% | activity, negative = cell killing ([10]; at 21.2 µM (top of the series), tumour line D) -25.3% | activity, negative = cell killing ([10]; at 21.3 µM (top of the series), tumour line A) -13.6% | Potency [12]

CC(C)(S)[C@@H](N)C(=O)O
inactive: activity, negative = cell killing [10, 14] -10.5% | activity, negative = cell killing [10, 15] -6.11% | activity, negative = cell killing [10, 16] -3.65% | activity, negative = cell killing [10, 17] -16.2% | Potency [12]

O=C1CCc2ccc(OCCCCN3CCN(c4cccc(Cl)c4Cl)CC3)cc2N1
active: Potency ([10]; tumour line A) 3.98 µM | Potency ([10]; tumour line B) 22.4 µM | Potency [12] 31.6 µM
inactive: Potency [2] | Potency [8] | Potency [3] | Potency [9] | Potency [5] | Potency [6] | activity, negative = cell killing [10, 17] -16.8%

Cc1nc(Nc2ncc(C(=O)Nc3c(C)cccc3Cl)s2)cc(N2CCN(CCO)CC2)n1
inactive: Potency [2] | Potency [7] | Potency [8] | Potency [6]
active: Potency [4] 0.251 µM | Potency [9] 14.1 µM

CC(C)[N+]1(C)[C@@H]2CC[C@H]1CC(OC(=O)C(CO)c1ccccc1)C2 (some centres not stated)
inactive: activity, negative = cell killing [10, 14] -10.3% and -8.73% | activity, negative = cell killing [10, 15] -5.23% and -7.38% | activity, negative = cell killing [10, 16] -16.8% | activity, negative = cell killing [10, 17] 14% and -28.4% | Potency [12]

C[C@]12CCC(=O)C=C1CC[C@@H]1[C@H]2[C@@H](O)C[C@@]2(C)[C@H]1CC[C@]2(O)C(=O)CO
inactive: activity, negative = cell killing [10, 14] -8.77% | activity, negative = cell killing [10, 15] -14.8% | activity, negative = cell killing [10, 16] -3.08% | activity, negative = cell killing [10, 17] 14.8% | Potency [12]

Nc1ccn([C@@H]2O[C@H](CO)[C@@H](O)C2O)c(=O)n1 (some centres not stated)
active: Potency ([10]; tumour line A) 7.08 µM
inactive: activity, negative = cell killing [10, 15] -14.9% | activity, negative = cell killing [10, 17] -25.6% | Potency [12]

NC(=NCc1ccccc1)NC(=O)c1nc(Cl)c(N)nc1N
inactive: activity change, negative = inhibition ([11]; HiBiT) -27.7% | activity change, negative = inhibition ([11]; Viability) -20.2%

Cc1ccc(Nc2nccc(N(C)c3ccc4c(C)n(C)nc4c3)n2)cc1S(N)(=O)=O
inactive: Potency [1] | Potency [7] | Potency [8] | Potency [4] | Potency [6] | activity, negative = cell killing [10, 14] -23.7%
active: Potency [9] 14.1 µM | Potency ([10]; tumour line A) 2.51 µM | Potency ([10]; tumour line D) 7.08 µM

CCN(CC)CCOc1ccc(Nc2ncc3cc(-c4c(Cl)cccc4Cl)c(=O)n(C)c3n2)cc1
active: Potency ([11]; HiBiT) 557 nM and 883 nM | Potency ([11]; Viability) 12.5 µM and 2.79 µM

Cc1ccc(NC(=O)c2ccc(CN3CCN(C)CC3)cc2)cc1Nc1nccc(-c2cccnc2)n1
inactive: Potency [2]
active: Potency [3] 35.5 µM | Potency [4] 25.1 µM | Potency [12] 20 µM
